# PrPC TRFRET: cell surface PrPC inhibition, primary TR-FRET screen; TR-FRET read-out; AID 720596; P04156; actives 0.43% (n = 370,000); inhibition, % at 13.8 µM; in the data active = inhibition above about 24%; also: 0% = median of the test wells and 100% = reference compound wells
# BJeLR lethal: BJeLR cell viability loss. actives 0.17% (n = 300,000). inhibition, % (test concentration not listed). BJeLR (HRASV12) viability, CellTiter-Glo ATP luminescence, 48 h. AID 1554; in the data active = inhibition above about 50%
# DUSP3 inh: blocks human VHR1 dual specificity phosphatase. P51452. recombinant VHR phosphatase, pNPP absorbance. inhibition, % at 13.3 µM. actives 0.52% (n = 290,000). AID 1654; in the data active = inhibition above about 50%
# Target sequence (P51452 whole entry, looked up): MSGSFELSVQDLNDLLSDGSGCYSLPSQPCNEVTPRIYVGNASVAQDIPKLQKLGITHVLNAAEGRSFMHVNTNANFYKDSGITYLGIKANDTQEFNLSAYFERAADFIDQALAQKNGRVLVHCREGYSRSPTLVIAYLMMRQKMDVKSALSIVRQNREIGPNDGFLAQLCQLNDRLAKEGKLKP
# RN4220 kill: kills Staphylococcus aureus RN4220; AID 1259311; inhibition, % (test concentration not listed); S. aureus RN4220 growth, OD600, 16 h; actives 0.33% (n = 330,000); in the data active = inhibition above about 85%;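 also: plate controls were untreated cells for no effect and reference antibiotic for full effect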
# Sa ugtP lethal: growth inhibition of S. aureus ugtP deletion strain. AID 1259309. growth inhibition, % (no concentration beside the values). actives 0.54% (n = 330,000). S. aureus RN4220 ugtP deletion, OD600 growth, 16 h; in the data active = growth inhibition above about 68%;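 also: plate controls were untreated wells for no effect and antibiotic for full effect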
# SARS 3CLpro inh: SARS-CoV 3CLpro protease inhibition | P0C6X7 | recombinant SARS-CoV 3CLpro, quenched FRET peptide cleavage | inhibition, % at 6 µM | actives 0.14% (n = 290,000); in the data active = inhibition above about 12%
# The depositor's hits bear a star; x = no result shown. Sampled rows, rich in hits. Any-hit rate of the full collection: about 1.4%.
SMILES,PrPC TRFRET,BJeLR lethal,DUSP3 inh,RN4220 kill,Sa ugtP lethal,SARS 3CLpro inh
CCC1=Nc2cc(C(=O)NCc3ccco3)ccc2Sc2ccc(C)cc21,3,62*,2,0,-5,-1
O=Nc1c2cc(-c3ccccc3)[nH]nc-2c2ccccc12,-17,69*,-11,15,-12,1
Cc1cc(C)cc(Nc2nc3ccc(C)cc3n3cnnc23)c1,-3,-4,x,0,-7,3
COc1ccccc1OCc1cc(C(=O)N(C)CCC2CCCCO2)no1 (centres undefined),-2,-7,14,3,10,-8
Nc1ccc(CC(N)c2csc(Nc3ncccn3)n2)cc1 (centres undefined),21,x,x,x,x,x
COc1ccc2c(c1)OC(c1cccc(C(F)(F)F)c1)C(OC(=O)NCCc1ccc(OC)c(OC)c1)C2=O (centres undefined),x,x,x,2,3,x
COc1cccc(C=NNc2ncc(C(F)(F)F)cc2Cl)c1O,x,x,x,100*,99*,x
CCN1/C(=C/C=C/C=C/C=C/c2sc3ccccc3[n+]2CC)Sc2ccccc21,-3,63*,2,92*,98*,-1
CC1CN(C(C)CO)C(=O)c2cc(NC(=O)Cn3cnnn3)ccc2OC1CN(C)S(=O)(=O)c1cn(C)cn1 (centres undefined),x,x,x,8,2,x
CC1=CC(=O)C=C(C)C1=NOS(=O)(=O)c1ccccc1,-6,82*,-29,4,12,2
CCC(C)Sc1cc(-c2nc3cc(C)ccn3c2NC2CCCCC2)ccc1OC (centres undefined),13,x,x,0,4,x
CCCCCCc1ccc(N2CC(C)C(CC(=O)NCc3ccccc3)C2=O)cc1 (centres undefined),x,x,x,-1,4,x
O=C(NCCCN1CCOCC1)c1ccc2c(c1)N(Cc1ccccc1)C(=O)c1ccccc1S2=O (centres undefined),1,-6,60*,0,-2,-2
O=C(Nc1ccc(N2CCOCC2)cc1)c1ccc2nc(-c3ccco3)c(-c3ccco3)nc2c1,-10,-1,7,1,-5,0
O=C(CN1CCCC1)NC(c1ccccc1)c1ccccc1,-5,-2,51*,4,11,-2
O=c1/c(=C/c2ccc(O)c([N+](=O)[O-])c2)sc2nc3ccccc3n12,4,x,75*,x,x,6
Cc1c(Cl)c(C(F)F)nn1CC(=O)NC1C(=O)N2C(C(=O)O)=C(CSc3nnnn3C)CSC12 (centres undefined),-6,2,-11,100*,97*,0
NC(=O)C1CCCNc2c(F)cc([N+](=O)[O-])cc2C(=O)NC(CO)C(=O)NCC(=O)N1 (centres undefined),x,x,x,-1,-11,x
CC(C)(C)OC(=O)CC1CC=CCC(CC(=O)N(CCO)Cc2ccccc2)C(=O)NC(Cc2c[nH]c3ccccc23)COC1=O (centres undefined),x,x,x,-1,5,x
O=C(Nc1nnc(-c2ccccc2Cl)o1)c1nc2ccccc2s1,-7,9,53*,99*,100*,0
COC(=O)C1=C(c2ccc(F)cc2OCc2ccccc2)CC2CCC1N2C(=O)NCc1ccc(C(C)(C)C)cc1 (centres undefined),x,x,x,-5,14,x
O=C(Nc1ccc(F)c(Cl)c1)N1CCCC1,0,4,3,2,9,-3
CC(C)(C)C(=O)OCc1nc(-c2ccc(Cl)cc2)cs1,8,-2,22,1,92*,4
CCn1c(SCC(=O)N2c3ccccc3CCc3ccccc32)nnc1-c1ccc(OC)cc1,x,8,55*,2,8,7
O=c1c2ccccc2nc2c3ccccc3c(NCCN3CCOCC3)nn12,18,4,16,5,12,-2
SMILES,PrPC TRFRET,BJeLR lethal,DUSP3 inh,RN4220 kill,Sa ugtP lethal,SARS 3CLpro inh
CCOC(=O)c1c(N)sc(C(O)(C(F)(F)F)C(F)(F)F)c1-c1ccc(Cl)cc1,4,-5,12,100*,100*,10
Cc1cc(C)cc(C(=O)Nc2c3c(nn2C(C)(C)C)CS(=O)(=O)C3)c1,-4,-6,51*,2,2,-3
O=C(O)c1ccc(C=NNC(=O)c2cc(-c3ccc(Cl)cc3)n[nH]2)cc1,2,x,x,x,x,x
O=C1/C(=C/c2ccc(Cl)cc2)SC(=S)N1CCC(=O)N1CCCCC1CCO (centres undefined),-4,5,-2,-1,5,1
Cc1c(OCC(=O)NC2CC(C)(C)NC(C)(C)C2)ccc2c3c(c(=O)oc12)CCC3,2,-6,15,1,12,-7
O=C(N/N=C/c1cccc([N+](=O)[O-])c1)c1cc(-c2ccc3c(c2)OCO3)n[nH]1,2,2,51*,x,x,-1
CCOC(=O)c1ccc(-n2cccc2C=C2NC(=O)NC2=O)cc1,x,x,x,4,0,x
CSCCC(NC(=O)NCc1ccc(F)cc1)C(=O)O (centres undefined),x,x,x,2,-4,x
Clc1ccc(C(c2ccc(Cl)cc2)n2cc[n+](CC(OCc3ccc(Cl)cc3Cl)c3ccc(Cl)cc3Cl)c2)cc1 (centres undefined),5,x,x,100*,100*,x
Cc1ccc(-c2cc3c(N=O)c4ccccc4c-3n[nH]2)cc1,-7,70*,36,5,-3,-6
NC(=O)c1ccsc1NC(=O)c1ccc([N+](=O)[O-])o1,-10,x,x,100*,100*,x
CN(C(=O)c1ccccc1Cl)c1ccccc1C(=O)NCc1ccccc1,3,-2,53*,0,3,-6
O=C(NC(CO)C(O)c1ccc([N+](=O)[O-])cc1)C(Cl)Cl (centres undefined),-4,1,3,89*,96*,3
CCC1CCCCN1CCCNC(=O)Cn1cc2c(n1)-c1c(oc(C(=O)N3CCCC3)c1C)CC2 (centres undefined),-7,8,56*,4,0,7
O=C(N/N=C/c1cc([N+](=O)[O-])ccc1O)C12CC3CC(CC(C3)C1)C2,-7,8,6,x,x,4
C[n+]1c(-c2ccccc2)cc(CCCCc2cc(-c3ccccc3)[n+](C)c(-c3ccccc3)c2)cc1-c1ccccc1,-2,x,9,93*,77,1
Cc1c(C(=O)N2CCCC2)oc2c1-c1nn(CC(=O)NCCCN3CCCCC3C)cc1CC2 (centres undefined),-3,7,56*,1,1,-6
Cc1cccc(N2C(=O)N3C(c4ccc(F)cc4)C4C(=O)N(C5CCCCC5)C(=O)C4[C@]3(Cc3ccccc3)C2=O)c1 (some centres undefined),x,x,x,6,5,x
Brc1ccc(C2CN3CCSC3=N2)cc1 (centres undefined),x,x,x,9,10,x
CC1CCC(=C(C#N)C(=O)Nc2cccc(Cl)c2)CC1 (centres undefined),6,-6,11,2,-10,4
CCSc1ccc(C2C3C(=O)N(CC)C(=O)C3[C@]3(C(=O)OC)CCCN23)cc1 (some centres undefined),x,x,x,4,-10,x
COc1cc2[nH]c(=S)nc(NC3CCCCCC3)c2cc1OC,25*,x,16,1,-8,1
Cc1ccccc1CN1C(=O)CN(S(C)(=O)=O)CC1(C)C(=O)Nc1c(C)cccc1C (centres undefined),-7,x,x,x,x,x

# Screening results: PubChem BioAssay, several laboratories
